What follows are compounds tested on Plasmodium falciparum NF54-HGL (transmission to Anopheles stephensi) (assay: percentage of barcode signal found in uninfected mosquitoes (transmission-blocking activity); higher = stronger blocking of transmission to mosquito, active = 80 or more). Conditions: 10 µM; gametocyte preincubation time 24 h; readout time post-feed 8 days.
Protocol: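 The mixture was fed to Anopheles stephensi in 96-well plates as blood meals tagged with DNA-barcoded Asaia bacteria. Eight days later, mosquitoes were classed infected or uninfected by luminescence (mean + 5 SD of unfed controls). Barcodes were quantified by Luminex MagPlex-TAG in the pooled uninfected and infected Asaia cultures, background-corrected, and the score is % of barcode signal in uninfected mosquitoes = 100*Iu/(Iu+Ii).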
For `CC1CS(=O)(=O)CCN1/N=C/c1ccc([N+](=O)[O-])o1` (centres undefined), the “percentage of barcode signal found in uninfected mosquitoes” value (from here on “percentage of barcode signal found”) was 91.3% (active).
`O=C(C(Cc1c[nH]c2ccccc12)NS(=O)(=O)c1ccc(Cl)cc1)N1CCCCC1` (centres undefined) was tested, and the “percentage of barcode signal found” value was 62.5% (inactive).
With `COc1ccc(OC)c(NCc2ccc3nc(N)nc(N)c3c2Cl)c1` the “percentage of barcode signal found” value was 94.7% (active).
For `CN(C)CCNC(=O)N1CCCN(c2ncnc3cc(-c4ccccc4)sc23)CC1`, the “percentage of barcode signal found” value was 34.3% (inactive).

Same assay, conditions: 20 µM; gametocyte preincubation time 24 h; readout time post-feed 8 days
With `O=C1[C@@H](Oc2ccccc2)[C@@H](c2ccc(Cl)cc2)N1CCn1cnc2c(NCc3ccccc3)ncnc21` the “percentage of barcode signal found” value was 1.2% (inactive).
In the case of `COc1cc(NC(=O)Cc2nn(C)c(=O)c3ccccc23)ccc1Cl`, the “percentage of barcode signal found” value is reported as 9.49% (inactive).
`Cc1cc(Cl)ccc1NC(=O)CCc1ccc(S(=O)(=O)NCC(C)C)cc1` was tested, and the “percentage of barcode signal found” value was 0.0223% (inactive).
In the case of `CC[P](CC)(CC)=[Au][S][C@H]1O[C@@H](COC(C)=O)[C@H](OC(C)=O)[C@@H](OC(C)=O)[C@@H]1OC(C)=O`, the “percentage of barcode signal found” value is reported as 99% (active).
In the case of `COc1ccc(-c2nnc3ccc(-c4cccc(C(C)C)c4)cn23)cc1OC`, the “percentage of barcode signal found” value is reported as 47.3% (inactive).
In the case of `Cc1cc(C)c2cc(C(=O)NC3CCCCCCC3)[nH]c2c1`, the “percentage of barcode signal found” value is reported as 0.265% (inactive).
In the case of `CCc1nc2ccc(Cl)cn2c1C(=O)NCc1ccc(N2CCC(c3ccc(OC(F)(F)F)cc3)CC2)cc1`, the “percentage of barcode signal found” value is reported as 32% (inactive).
In the case of `O=C(Nc1ccccc1-c1nc2c(C(=O)O)cccc2o1)c1ccccc1`, the “percentage of barcode signal found” value is reported as 27.2% (inactive).
In the case of `Cc1ccc(S(=O)(=O)n2cc(-c3ccnc(N)c3)c3cc(Br)cnc32)cc1`, the “percentage of barcode signal found” value is reported as 1.79% (inactive).
For `Cc1cc(O)nc(-n2nc(C)cc2C)n1`, the “percentage of barcode signal found” value was 70.1% (inactive).
